Assay results: ChEMBL document CHEMBL2218924, “A broad activity screen in support of a chemogenomic map for kinase signalling research and drug discovery” (Biochem J, 2013)

Experiments:
[1] = molecular target: Serine/threonine-protein kinase SIK1 (Homo sapiens) (UniProt P57059); conditions: at 10 µM
[2] = molecular target: SRSF protein kinase 2 (Homo sapiens) (UniProt P78362); conditions: at 1 µM
[3] = molecular target: SRSF protein kinase 2 (Homo sapiens) (UniProt P78362); conditions: at 10 µM
[4] = molecular target: Serine/threonine-protein kinase 33 (Homo sapiens) (UniProt Q9BYT3); conditions: at 1 µM
[5] = molecular target: Serine/threonine-protein kinase 33 (Homo sapiens) (UniProt Q9BYT3); conditions: at 10 µM
[6] = molecular target: Serine/threonine-protein kinase PLK2 (Homo sapiens) (UniProt Q9NYY3); conditions: at 1 µM
[7] = molecular target: Serine/threonine-protein kinase PLK2 (Homo sapiens) (UniProt Q9NYY3); conditions: at 10 µM
[8] = molecular target: Tyrosine-protein kinase SYK (Homo sapiens) (UniProt P43405); conditions: at 10 µM
[9] = molecular target: T1, Mitogen-activated protein kinase kinase kinase 7 (Homo sapiens) (UniProt O43318); conditions: at 1 µM
T1 sequence (whole entry): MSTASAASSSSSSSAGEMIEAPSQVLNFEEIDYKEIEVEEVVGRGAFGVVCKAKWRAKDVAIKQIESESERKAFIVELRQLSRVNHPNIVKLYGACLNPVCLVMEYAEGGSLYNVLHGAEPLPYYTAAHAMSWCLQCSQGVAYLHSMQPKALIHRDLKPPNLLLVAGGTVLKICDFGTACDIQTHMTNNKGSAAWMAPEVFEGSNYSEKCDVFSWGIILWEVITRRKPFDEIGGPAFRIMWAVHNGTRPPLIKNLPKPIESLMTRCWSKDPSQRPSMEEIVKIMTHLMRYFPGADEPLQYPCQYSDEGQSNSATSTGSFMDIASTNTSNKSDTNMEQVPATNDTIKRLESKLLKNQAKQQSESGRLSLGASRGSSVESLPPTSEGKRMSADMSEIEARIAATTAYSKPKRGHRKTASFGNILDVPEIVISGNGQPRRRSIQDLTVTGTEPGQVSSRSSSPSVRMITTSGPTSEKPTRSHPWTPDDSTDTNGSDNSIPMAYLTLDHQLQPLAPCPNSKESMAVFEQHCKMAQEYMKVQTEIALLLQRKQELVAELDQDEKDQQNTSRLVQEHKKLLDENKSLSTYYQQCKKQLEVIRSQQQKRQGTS

[10] = molecular target: T1, Mitogen-activated protein kinase kinase kinase 7 (Homo sapiens); conditions: at 10 µM
[11] = molecular target: T2, Serine/threonine-protein kinase TAO1 (Homo sapiens) (UniProt Q7L7X3); conditions: at 1 µM
T2 sequence (whole entry): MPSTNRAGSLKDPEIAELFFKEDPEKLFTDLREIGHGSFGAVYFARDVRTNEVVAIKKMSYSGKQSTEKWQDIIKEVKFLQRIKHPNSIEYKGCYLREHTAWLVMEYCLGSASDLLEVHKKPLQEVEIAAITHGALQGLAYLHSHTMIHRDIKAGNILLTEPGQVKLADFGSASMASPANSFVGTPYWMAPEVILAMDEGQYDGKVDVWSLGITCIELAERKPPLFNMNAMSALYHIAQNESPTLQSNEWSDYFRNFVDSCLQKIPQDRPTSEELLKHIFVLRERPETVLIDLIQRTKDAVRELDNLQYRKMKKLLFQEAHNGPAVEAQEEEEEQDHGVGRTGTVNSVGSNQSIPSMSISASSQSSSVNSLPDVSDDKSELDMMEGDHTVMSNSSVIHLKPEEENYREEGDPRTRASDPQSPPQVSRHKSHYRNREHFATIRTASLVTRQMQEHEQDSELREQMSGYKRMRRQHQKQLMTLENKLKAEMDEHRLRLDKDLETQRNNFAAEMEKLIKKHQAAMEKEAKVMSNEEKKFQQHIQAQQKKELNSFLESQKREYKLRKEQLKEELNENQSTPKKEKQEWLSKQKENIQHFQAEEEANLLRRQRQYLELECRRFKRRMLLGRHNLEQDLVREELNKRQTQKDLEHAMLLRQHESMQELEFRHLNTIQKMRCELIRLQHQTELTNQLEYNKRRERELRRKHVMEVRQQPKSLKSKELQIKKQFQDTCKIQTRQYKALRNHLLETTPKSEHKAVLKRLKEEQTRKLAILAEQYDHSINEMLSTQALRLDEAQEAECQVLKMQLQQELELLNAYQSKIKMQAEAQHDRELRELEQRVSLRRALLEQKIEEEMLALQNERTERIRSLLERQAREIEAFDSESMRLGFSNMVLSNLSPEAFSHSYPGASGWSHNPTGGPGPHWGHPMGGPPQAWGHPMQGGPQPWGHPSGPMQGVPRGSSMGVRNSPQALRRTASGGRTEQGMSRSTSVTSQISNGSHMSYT

[12] = molecular target: T2, Serine/threonine-protein kinase TAO1 (Homo sapiens); conditions: at 10 µM
[13] = molecular target: T3, Serine/threonine-protein kinase TAO3 (Homo sapiens) (UniProt Q9H2K8); conditions: at 1 µM
T3 sequence (whole entry): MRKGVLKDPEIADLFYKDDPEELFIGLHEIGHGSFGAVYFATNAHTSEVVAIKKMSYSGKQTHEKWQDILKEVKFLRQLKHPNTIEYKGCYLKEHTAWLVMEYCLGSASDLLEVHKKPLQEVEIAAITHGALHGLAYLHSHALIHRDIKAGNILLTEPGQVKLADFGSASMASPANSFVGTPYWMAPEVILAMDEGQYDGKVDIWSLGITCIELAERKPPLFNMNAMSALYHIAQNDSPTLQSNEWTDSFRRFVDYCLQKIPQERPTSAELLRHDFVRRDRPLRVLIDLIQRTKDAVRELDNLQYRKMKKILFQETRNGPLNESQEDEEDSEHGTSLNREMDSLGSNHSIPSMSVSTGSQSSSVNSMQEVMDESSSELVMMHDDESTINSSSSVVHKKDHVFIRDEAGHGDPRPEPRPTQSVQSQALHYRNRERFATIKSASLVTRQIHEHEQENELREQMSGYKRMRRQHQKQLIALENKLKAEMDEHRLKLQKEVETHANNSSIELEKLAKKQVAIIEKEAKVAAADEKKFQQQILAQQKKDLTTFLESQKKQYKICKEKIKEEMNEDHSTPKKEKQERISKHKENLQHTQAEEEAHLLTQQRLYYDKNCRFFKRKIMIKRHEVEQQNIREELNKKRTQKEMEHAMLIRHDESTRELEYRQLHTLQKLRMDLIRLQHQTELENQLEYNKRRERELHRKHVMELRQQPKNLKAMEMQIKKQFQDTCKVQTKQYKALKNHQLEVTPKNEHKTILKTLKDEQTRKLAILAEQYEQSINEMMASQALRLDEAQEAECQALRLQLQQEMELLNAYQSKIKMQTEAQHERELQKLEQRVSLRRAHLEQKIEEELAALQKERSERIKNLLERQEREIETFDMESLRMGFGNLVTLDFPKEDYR

[14] = molecular target: T3, Serine/threonine-protein kinase TAO3 (Homo sapiens); conditions: at 10 µM
[15] = molecular target: T4, Serine/threonine-protein kinase TBK1 (Homo sapiens) (UniProt Q9UHD2); conditions: at 1 µM
T4 sequence (whole entry): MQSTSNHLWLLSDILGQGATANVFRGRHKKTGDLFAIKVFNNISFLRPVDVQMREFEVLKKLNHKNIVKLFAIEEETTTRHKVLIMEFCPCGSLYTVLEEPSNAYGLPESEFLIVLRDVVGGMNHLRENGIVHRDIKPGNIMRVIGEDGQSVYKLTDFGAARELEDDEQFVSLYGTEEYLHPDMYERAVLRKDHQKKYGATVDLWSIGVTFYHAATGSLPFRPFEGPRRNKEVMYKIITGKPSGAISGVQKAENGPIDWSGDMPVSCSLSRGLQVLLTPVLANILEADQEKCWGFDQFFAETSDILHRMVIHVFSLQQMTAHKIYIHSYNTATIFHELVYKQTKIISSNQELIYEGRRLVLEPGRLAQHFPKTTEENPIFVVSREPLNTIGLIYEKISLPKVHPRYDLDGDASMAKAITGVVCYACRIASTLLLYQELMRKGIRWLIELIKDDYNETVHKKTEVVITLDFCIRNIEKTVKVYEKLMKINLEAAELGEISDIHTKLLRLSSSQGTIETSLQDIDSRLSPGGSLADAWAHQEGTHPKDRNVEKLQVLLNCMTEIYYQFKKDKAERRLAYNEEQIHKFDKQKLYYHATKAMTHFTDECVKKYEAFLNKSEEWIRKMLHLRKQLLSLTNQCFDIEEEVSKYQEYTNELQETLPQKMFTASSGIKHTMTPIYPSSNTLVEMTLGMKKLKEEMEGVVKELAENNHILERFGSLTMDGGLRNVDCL

[16] = molecular target: SRSF protein kinase 1 (Homo sapiens) (UniProt Q96SB4); conditions: at 1 µM
[17] = molecular target: SRSF protein kinase 1 (Homo sapiens) (UniProt Q96SB4); conditions: at 10 µM
[18] = molecular target: Tyrosine-protein kinase SYK (Homo sapiens) (UniProt P43405); conditions: at 1 µM
[19] = molecular target: T5, Serine/threonine-protein kinase TAO2 (Homo sapiens) (UniProt Q9UL54); conditions: at 1 µM
T5 sequence (whole entry): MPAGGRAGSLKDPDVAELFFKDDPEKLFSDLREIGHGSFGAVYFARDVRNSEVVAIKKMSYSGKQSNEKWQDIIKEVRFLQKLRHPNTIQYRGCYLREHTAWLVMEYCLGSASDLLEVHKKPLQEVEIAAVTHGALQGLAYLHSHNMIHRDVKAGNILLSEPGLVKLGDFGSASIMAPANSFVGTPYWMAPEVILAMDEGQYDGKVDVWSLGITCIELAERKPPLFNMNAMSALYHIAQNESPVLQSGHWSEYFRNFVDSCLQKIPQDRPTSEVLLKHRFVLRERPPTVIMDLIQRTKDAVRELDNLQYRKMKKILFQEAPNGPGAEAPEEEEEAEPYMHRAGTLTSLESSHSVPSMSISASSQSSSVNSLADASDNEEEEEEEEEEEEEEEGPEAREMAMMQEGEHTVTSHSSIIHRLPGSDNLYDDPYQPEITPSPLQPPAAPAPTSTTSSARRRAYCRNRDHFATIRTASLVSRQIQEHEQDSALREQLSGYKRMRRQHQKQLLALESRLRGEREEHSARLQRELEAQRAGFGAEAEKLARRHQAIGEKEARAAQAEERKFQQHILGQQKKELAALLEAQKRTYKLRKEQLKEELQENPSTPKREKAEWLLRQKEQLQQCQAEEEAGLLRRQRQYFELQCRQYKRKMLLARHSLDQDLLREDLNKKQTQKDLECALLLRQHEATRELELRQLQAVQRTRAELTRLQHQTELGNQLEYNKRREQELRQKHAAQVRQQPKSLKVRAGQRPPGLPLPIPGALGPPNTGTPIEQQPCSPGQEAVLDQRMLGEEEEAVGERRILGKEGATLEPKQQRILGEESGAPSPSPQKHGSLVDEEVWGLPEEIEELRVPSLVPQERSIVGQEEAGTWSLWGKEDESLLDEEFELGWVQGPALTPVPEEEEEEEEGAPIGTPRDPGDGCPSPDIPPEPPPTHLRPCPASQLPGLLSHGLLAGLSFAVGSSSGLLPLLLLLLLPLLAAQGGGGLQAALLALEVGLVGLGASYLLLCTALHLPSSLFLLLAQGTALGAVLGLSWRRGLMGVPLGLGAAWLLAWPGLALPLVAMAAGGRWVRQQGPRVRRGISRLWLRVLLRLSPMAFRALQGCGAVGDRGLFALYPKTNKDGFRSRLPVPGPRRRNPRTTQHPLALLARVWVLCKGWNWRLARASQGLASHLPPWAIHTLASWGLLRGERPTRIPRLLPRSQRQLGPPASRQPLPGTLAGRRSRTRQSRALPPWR

[20] = molecular target: T5, Serine/threonine-protein kinase TAO2 (Homo sapiens); conditions: at 10 µM

Chain of Serine/threonine-protein kinase SIK1 (Homo sapiens) (P57059 whole entry): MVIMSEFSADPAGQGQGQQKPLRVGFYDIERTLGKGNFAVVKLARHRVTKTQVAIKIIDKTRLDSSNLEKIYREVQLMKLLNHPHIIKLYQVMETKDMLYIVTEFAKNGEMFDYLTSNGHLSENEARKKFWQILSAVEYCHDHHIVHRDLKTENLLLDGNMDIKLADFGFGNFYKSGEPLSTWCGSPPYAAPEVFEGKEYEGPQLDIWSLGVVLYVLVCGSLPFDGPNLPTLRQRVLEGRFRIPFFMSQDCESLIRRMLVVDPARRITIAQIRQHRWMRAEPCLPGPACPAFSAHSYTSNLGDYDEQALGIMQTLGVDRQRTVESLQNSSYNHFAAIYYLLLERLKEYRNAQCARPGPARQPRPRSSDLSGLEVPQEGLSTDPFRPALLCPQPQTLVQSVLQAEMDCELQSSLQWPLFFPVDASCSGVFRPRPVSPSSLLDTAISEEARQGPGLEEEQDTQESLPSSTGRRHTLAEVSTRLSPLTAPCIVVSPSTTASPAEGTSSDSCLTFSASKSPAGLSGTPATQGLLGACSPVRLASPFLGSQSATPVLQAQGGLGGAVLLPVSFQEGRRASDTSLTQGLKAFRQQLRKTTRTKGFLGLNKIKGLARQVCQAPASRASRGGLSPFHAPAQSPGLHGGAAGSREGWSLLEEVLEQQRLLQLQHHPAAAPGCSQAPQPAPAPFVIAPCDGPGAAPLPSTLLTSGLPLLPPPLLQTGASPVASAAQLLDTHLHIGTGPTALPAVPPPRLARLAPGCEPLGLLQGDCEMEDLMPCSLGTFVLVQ
Chain of SRSF protein kinase 1 (Homo sapiens) (Q96SB4 whole entry): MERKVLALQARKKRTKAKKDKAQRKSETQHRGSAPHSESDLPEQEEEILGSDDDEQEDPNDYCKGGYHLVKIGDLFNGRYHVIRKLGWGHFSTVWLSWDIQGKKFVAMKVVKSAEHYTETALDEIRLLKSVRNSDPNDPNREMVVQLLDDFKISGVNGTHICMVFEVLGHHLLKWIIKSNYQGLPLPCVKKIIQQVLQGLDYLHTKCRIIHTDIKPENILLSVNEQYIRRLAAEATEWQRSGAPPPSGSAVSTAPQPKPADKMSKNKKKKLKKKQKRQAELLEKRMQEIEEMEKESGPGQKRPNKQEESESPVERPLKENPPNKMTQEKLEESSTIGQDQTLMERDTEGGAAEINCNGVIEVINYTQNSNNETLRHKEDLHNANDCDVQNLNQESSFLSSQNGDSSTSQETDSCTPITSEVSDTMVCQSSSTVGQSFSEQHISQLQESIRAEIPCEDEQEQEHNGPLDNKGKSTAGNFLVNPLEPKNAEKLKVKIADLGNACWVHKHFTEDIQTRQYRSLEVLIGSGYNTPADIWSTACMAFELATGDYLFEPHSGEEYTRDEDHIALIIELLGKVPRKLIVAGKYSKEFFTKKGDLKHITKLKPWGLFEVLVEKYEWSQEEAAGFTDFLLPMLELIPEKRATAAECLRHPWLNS
Chain of Serine/threonine-protein kinase PLK2 (Homo sapiens) (Q9NYY3 whole entry, looked up): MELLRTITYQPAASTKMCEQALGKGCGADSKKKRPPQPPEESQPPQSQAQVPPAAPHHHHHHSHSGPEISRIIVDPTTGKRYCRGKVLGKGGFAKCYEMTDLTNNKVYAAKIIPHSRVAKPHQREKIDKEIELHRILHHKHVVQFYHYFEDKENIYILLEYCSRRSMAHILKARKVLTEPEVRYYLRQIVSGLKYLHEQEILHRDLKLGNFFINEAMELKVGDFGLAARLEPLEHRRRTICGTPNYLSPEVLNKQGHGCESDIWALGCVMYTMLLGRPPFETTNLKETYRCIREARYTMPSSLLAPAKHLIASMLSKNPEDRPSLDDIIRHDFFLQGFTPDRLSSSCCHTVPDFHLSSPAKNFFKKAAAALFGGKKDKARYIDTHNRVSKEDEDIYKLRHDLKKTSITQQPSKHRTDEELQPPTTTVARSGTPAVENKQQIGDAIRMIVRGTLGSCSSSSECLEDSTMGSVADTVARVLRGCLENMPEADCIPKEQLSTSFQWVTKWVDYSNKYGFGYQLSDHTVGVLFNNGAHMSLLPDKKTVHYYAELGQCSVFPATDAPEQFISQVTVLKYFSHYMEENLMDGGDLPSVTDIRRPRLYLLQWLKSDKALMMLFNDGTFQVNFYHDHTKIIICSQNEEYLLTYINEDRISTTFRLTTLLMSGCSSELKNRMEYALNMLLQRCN
Chain of Serine/threonine-protein kinase 33 (Homo sapiens) (Q9BYT3 whole entry, looked up): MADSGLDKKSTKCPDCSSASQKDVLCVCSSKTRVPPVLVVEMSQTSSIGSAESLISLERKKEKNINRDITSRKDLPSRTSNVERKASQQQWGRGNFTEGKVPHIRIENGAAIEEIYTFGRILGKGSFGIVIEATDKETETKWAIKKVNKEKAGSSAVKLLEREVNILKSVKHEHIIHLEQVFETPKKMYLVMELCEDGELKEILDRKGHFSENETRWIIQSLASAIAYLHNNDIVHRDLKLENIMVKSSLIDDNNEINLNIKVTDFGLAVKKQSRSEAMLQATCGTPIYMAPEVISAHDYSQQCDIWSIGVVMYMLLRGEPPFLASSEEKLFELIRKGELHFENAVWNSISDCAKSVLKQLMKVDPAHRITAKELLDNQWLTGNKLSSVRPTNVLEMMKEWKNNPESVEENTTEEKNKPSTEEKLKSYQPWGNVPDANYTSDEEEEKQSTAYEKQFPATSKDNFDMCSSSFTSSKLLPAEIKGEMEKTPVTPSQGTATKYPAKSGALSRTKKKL
Chain of SRSF protein kinase 2 (Homo sapiens) (P78362 whole entry, looked up): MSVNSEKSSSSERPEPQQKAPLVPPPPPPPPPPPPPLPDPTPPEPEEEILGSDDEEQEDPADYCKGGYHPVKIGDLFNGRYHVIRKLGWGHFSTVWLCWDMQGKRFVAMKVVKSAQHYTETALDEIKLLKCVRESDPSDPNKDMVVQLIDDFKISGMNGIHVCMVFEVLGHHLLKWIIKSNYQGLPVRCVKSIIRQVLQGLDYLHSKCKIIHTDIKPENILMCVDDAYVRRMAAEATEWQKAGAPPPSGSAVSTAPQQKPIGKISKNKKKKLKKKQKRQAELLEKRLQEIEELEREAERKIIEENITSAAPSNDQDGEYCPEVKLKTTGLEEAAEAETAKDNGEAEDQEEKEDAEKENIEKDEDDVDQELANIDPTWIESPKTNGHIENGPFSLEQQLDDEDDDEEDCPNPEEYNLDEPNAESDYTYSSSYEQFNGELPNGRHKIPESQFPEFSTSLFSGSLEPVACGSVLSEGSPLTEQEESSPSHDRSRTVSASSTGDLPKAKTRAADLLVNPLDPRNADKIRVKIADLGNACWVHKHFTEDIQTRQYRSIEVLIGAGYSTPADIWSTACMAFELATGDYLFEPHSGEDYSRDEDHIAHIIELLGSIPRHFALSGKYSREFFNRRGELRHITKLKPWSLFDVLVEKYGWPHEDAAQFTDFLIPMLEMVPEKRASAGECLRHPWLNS

Row | Compound | residual activity [1] | residual activity [2] | residual activity [3] | residual activity [4] | residual activity [5] | residual activity [6] | residual activity [7] | residual activity [8] | residual activity [9] | residual activity [10] | residual activity [11] | residual activity [12] | residual activity [13] | residual activity [14] | residual activity [15] | residual activity [16] | residual activity [17] | residual activity [18] | residual activity [19] | residual activity [20]
1 | CCN(CC)CCNC(=O)c1c(C)[nH]c(/C=C2\C(=O)Nc3ccc(Cl)cc32)c1C | 5% | 98% | 78% | 33% | 6% | 98% | 58% | 33% | 4% | -3% | 71% | 18% | 79% | 24% | 15% |  |  |  |  | 
2 | Nc1nc(Nc2ccc(S(N)(=O)=O)cc2)nn1C(=O)c1c(F)cccc1F | 6% |  |  |  | 76% | 96% | 60% | 11% | 82% | 34% | 15% | 4% | 18% | 4% | 72% | 56% | 7% | 47% | 6% | 2%
3 | CC(C)c1nn(-c2c(Cl)cccc2Cl)c2nc(Cc3ccc(OCCO)cc3)[nH]c(=O)c12 | 61% | 83% | 43% | 105% | 61% | 100% | 92% | 96% | 97% | 63% | 61% | 13% | 55% | 9% | 82% | 88% | 37% | 101% | 84% | 22%
4 | O=C1NC(=O)c2c1c1c3ccccc3[nH]c1n1cncc21 | 44% | 103% | 72% | 79% | 70% | 38% | 38% | 25% | 55% | 30% |  |  | 69% | 63% | 53% | 91% | 76% | 60% | 88% | 69%
5 | O=C1Nc2ccc(Cl)cc2/C1=C/c1cc(Cl)c(O)c(Cl)c1 | 71% | 100% | 69% | 88% | 94% | 94% | 92% | 56% | 83% | 75% | 62% | 35% | 61% | 52% | 59% |  |  | 96% | 72% | 58%
